CYP2C19 activ: increases human CYP2C19 enzyme activity; recombinant CYP2C19, luciferin-H EGE luminescence; active compounds read high; 0 = fully inhibited enzyme, 1 = untreated enzyme; activation factor at 5 µM; 96,000 tested, under 10 active; AID 1025;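 active = activation factor of at least 2 at 5 µM in the primary screen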
CYP2C19 inh: human CYP2C19 inhibition; CYP2C19 Supersomes, luciferin-H EGE luminescence, 30 min; P33261; inhibition, % at 5 µM; 21% of 96,000 active; AID 778;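 active = CYP2C19 inhibition above a set limit at 5 µM in the primary screen, cut at about 50% in these data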
CYP2C9 inh: inhibitors of human CYP2C9; CYP2C9 Supersomes, luciferin-H conversion, luminescence; inhibition, % at 5 µM; 20% of 96,000 active; AID 777; P11712;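 active = blocking of liver enzyme CYP2C9 beyond about 50% at 5 µM, limit read from the data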
Target sequence (P11712 whole entry, looked up): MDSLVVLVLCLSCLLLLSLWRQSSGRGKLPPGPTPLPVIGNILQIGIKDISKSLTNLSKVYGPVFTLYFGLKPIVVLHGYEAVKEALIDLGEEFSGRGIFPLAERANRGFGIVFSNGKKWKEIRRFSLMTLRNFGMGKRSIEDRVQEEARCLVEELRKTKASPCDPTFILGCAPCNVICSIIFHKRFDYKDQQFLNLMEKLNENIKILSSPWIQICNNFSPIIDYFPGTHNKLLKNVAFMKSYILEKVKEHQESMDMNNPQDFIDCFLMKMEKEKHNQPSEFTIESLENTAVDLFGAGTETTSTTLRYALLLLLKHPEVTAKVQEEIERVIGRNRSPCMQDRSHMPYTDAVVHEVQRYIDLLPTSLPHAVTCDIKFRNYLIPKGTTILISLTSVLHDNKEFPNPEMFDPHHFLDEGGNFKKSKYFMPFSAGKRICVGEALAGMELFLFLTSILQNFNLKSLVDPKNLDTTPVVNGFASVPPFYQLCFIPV
Measles CPE: protection of cells from measles virus; 1.5% of 140,000 active; protection (pct of control), % at 4 µM; Measles virus-infected cells, CPE protection, absorbance; in the data active = protection mostly above about 24%, no sharp cut-off; inactive = mostly below about 26%
CYP2C9 act: activators of human CYP2C9; P11712; recombinant CYP2C9, luciferin-H conversion, luminescence; active compounds read high; factor 1 = untreated enzyme, 0 = blocked; activation factor at 5 µM; 1.4% of 96,000 active; AID 1024;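 active = activation factor of 2 or more for CYP2C9 at a 5 µM dose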
Each line names hits and unclear results; the compound was inactive in the other large screens. In the library only some 22% were active in any assay of this set; here they are far more common.

NCCCCCc1nnc(SCC(=O)c2ccc(Cl)cc2)o1	CYP2C19 inh 59, CYP2C9 inh 75 (no result: Measles CPE)
COc1ccc(S(=O)(=O)NCCN2CCOCC2)c2ccccc12	CYP2C19 inh 92
O=C1CC(N2CCOCC2)C(=O)N1c1ccc2c(c1)OCO2 (configuration not stated)	none
COc1cc2cc(C)nc(Cc3cccc4ccccc34)c2cc1OC	none
O=c1[nH][nH]c(-c2ccccc2)c1C=Nc1ccccc1Cl	CYP2C19 inh 88.1
COCCN(C(=O)c1csnn1)C(C(=O)NC1CCCCC1)c1cccs1 (configuration not stated)	none
COc1ccc(C2C(C#N)=C(SCC(=O)Nc3ccc(C)cc3)NC3=C2C(=O)CC(C)(C)C3)cc1 (configuration not stated)	none
Nc1cc(-c2ccc(Cl)cc2)nn1S(=O)(=O)c1ccccc1	CYP2C19 inh 64, CYP2C9 inh 83
O=C(/C=C/c1ccccc1)NC(=S)NNC(=O)c1cccnc1	CYP2C9 inh 51
O=C(Cn1c(=O)sc2ccccc21)Nc1ccccc1C(=O)O	CYP2C9 inh 85
CN1C(=O)c2oc3ccccc3c(=O)c2C1c1ccncc1 (configuration not stated)	none (no result: Measles CPE)
COc1cccc(CN2CCN(Cc3cc(OC)c(OC)cc3[N+](=O)[O-])CC2)c1	none
CC(=O)c1c(C(C)=O)c(C)n(NC(=O)c2cccnc2)c1C	none
COc1ccc(S(=O)(=O)N(C)c2ccc(OCC(=O)Nc3cc(C)on3)cc2)cc1	none
O=C(Nc1cccc2ccccc12)N1CCOCC1	none
Cc1ccc2c(CC(=O)N3CCN(S(=O)(=O)c4ccc5c(c4)OCCO5)CC3)coc2c1	CYP2C9 inh 72
O=C(Cn1c(-c2cscn2)nc2ccccc21)Nc1ccc2ccccc2c1	CYP2C9 inh 63
CCC(=O)Nc1cc(C)c(NC(=O)CCc2ccccc2)cn1	none
Cc1onc(-c2ccccc2Cl)c1C(=O)NC(=S)Nc1ccccc1C(N)=O	none (no result: CYP2C19 activ, CYP2C19 inh, CYP2C9 inh, CYP2C9 act)
COc1ccc(OC)c(/C=N/NC(=O)c2cc3c(OC)c(OC)ccc3[nH]2)c1	none (no result: CYP2C19 activ, CYP2C19 inh, CYP2C9 inh, CYP2C9 act)
CNCC(=O)Nc1c(C)n[nH]c1C	none (no result: CYP2C19 activ, CYP2C19 inh, CYP2C9 inh, CYP2C9 act)
O=C(NCc1ccccc1)c1ccc(Cl)cc1[N+](=O)[O-]	none
CCC(=O)n1nc(-c2ccccc2)nc1N	none
COCCn1c(SCC(=O)Nc2cccc(OC)c2)nnc1-c1ccccc1	none
O=C(c1ccc(-c2ccccc2)cc1)N1CCN(c2ncccn2)CC1	CYP2C9 inh 64
O=C(CSc1nnc2sc3ccccc3n12)NCc1ccco1	CYP2C9 act 2.9
Cc1ccc(N2CC(C(=O)Nc3nccs3)CC2=O)cc1 (configuration not stated)	none
CCCn1c(=O)c2ccccc2n2c(SCCOc3ccc(OC)cc3)nnc12	none
COc1cc2c(C#N)c(N3CCN(C)CC3)nc(N)c2c(N)n1	none
O=C(c1ccco1)N1CCN(S(=O)(=O)c2ccc(F)cc2)CC1	CYP2C19 inh 53
Cc1ccc(Cn2ccc(NC(=O)c3cc(CC(C)C)on3)n2)cc1	CYP2C9 inh 90
Nc1ccc2oc(=O)c3ccccc3c2c1	CYP2C19 inh 59
COc1cc(C(C#N)N2N=C(c3ccccc3)CC2c2ccccc2)ccc1O (configuration not stated)	CYP2C9 inh 58
CCc1ccc(NC(=O)Cc2cn(C)c3ccccc23)cc1	CYP2C9 act 2.5
COCCn1cnnc1SCC(=O)Nc1ccccc1C(=O)Nc1ccc2c(c1)OCO2	CYP2C19 inh 58, CYP2C9 inh 94
O=c1[nH]c(SCc2ccccc2Cl)nc2c1CCCC2	none
CCC(OC(=O)c1cccs1)C(=O)NCc1ccco1 (configuration not stated)	CYP2C19 inh 83
CCCC(=O)Nc1ccc(C(=O)/C=C/c2ccc(SC)cc2)cc1	CYP2C19 inh 50.3, CYP2C9 inh 73.4
C=CCC1(C#N)C(=S)NC2=C(C(=O)CC(C)(C)C2)C1c1ccc(Br)cc1 (configuration not stated)	none (no result: CYP2C19 activ, CYP2C19 inh, CYP2C9 inh, CYP2C9 act)
C/C(N)=C(/C#N)C(=O)COC(=O)COc1ccc(Cl)cc1C	none
CCCCSC(=O)Nc1ccccc1	none
Cc1nn(-c2ccccc2)c(Cl)c1C(=O)N(C)c1nc(-c2ccc(F)cc2)cs1	none (no result: CYP2C19 activ, CYP2C19 inh, CYP2C9 inh, CYP2C9 act)
CCOC(=O)C1=C(C)N(CCCC(=O)O)C(=O)NC1c1ccccc1OS(=O)(=O)c1ccc(C)cc1 (configuration not stated)	none (no result: CYP2C19 activ, CYP2C19 inh, CYP2C9 inh, CYP2C9 act)
CC(Sc1nnc(N)s1)c1ccccc1Cl (configuration not stated)	CYP2C19 inh 96, CYP2C9 inh 51
COc1ccc(N(C(=O)C(C)C)S(=O)(=O)c2cccs2)cc1	CYP2C19 inh 97, CYP2C9 inh 80
CCOc1ccccc1NC1c2ccccc2C(=O)N1Cc1ccco1 (configuration not stated)	CYP2C19 inh 63
COc1ccc(S(=O)(=O)NCCCCNS(=O)(=O)c2ccc(OC)cc2)cc1	none
Cc1nc2nc(CSc3ccc(Cl)cc3)cc(=O)n2[nH]1	CYP2C9 inh 55
CCN(CC)c1ccc(C(=O)OCC(=O)NC2CCCCC2C)cc1 (configuration not stated)	none
COc1cc2c(cc1NC(=O)c1ccco1)CCCC2	none
CC1=C(C(=O)OC2CCCCC2)C(c2cccs2)n2c(nc3ccccc32)N1 (configuration not stated)	none (no result: CYP2C19 activ, CYP2C19 inh, CYP2C9 inh, CYP2C9 act)
Nc1c2c(nc3ccc(Br)cc13)N(Cc1ccccc1)CC2	Measles CPE 28 (no result: CYP2C19 activ, CYP2C19 inh, CYP2C9 inh, CYP2C9 act)
Cc1cccc(C)c1NC(=O)c1sccc1SCc1cccc(C(F)(F)F)c1	CYP2C19 inh 69.0, CYP2C9 inh 72.9
CCOC(=O)c1cnc(NCc2ccccc2)nc1C	CYP2C19 inh 51, CYP2C9 inh 62
CC(C)c1ccc(N(C(=O)c2cc3ccccc3oc2=O)C2C=CS(=O)(=O)C2)cc1 (configuration not stated)	none (no result: CYP2C19 activ, CYP2C19 inh, CYP2C9 inh, CYP2C9 act)
COCCCN1CN(S(=O)(=O)c2ccc(Cl)cc2)c2nc3ccccc3nc21	CYP2C19 inh 98.3, CYP2C9 inh 99.4
COc1cccc(C(=O)Nc2ccc(N(C)C)cc2)c1OC	none
O=C(Nc1cc(C(F)(F)F)ccc1N1CCOCC1)c1ccc(Cl)nc1	CYP2C19 inh 75.9
N#Cc1ccc(CSc2nnc(NC(=O)C3CCCO3)s2)cc1 (configuration not stated)	none
O=c1cc2c(nn1Cc1cccc(Cl)c1)-c1ccccc1CC2	CYP2C19 inh 84, CYP2C9 inh 100
O=C(Nc1ccc(F)cc1)c1cc(S(=O)(=O)N2CCCCC2)cs1	none
Cc1ccc(-c2nn3c(C)nnc3c3ccccc23)cc1S(=O)(=O)NCc1ccco1	none
CC(Oc1ccc(Cl)cc1Cl)c1nc(-c2ccccn2)no1 (configuration not stated)	CYP2C19 inh 96, CYP2C9 inh 92
CCOC(=O)C1C(=O)C=C(c2ccc([N+](=O)[O-])cc2)CC1c1ccccc1 (configuration not stated)	CYP2C19 inh 76, CYP2C9 inh 75
O=C(NCCN1CCN(c2ccccc2F)CC1)c1cccn2c(=O)c3ccccc3nc12	CYP2C19 inh 60, CYP2C9 inh 57
